The panel holds about 83,000 compounds, 20% with a hit somewhere; the sample as a whole holds those more often.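 Single-concentration screen, 48 h exposure, 96-well plates. Endpoint: percent growth. Below 10 = active.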 Unmarked numbers belong to inactive results. Activity calls are given as the source filed them.

The first test concerns SNB-75 CNS. The experiment in a line: NCI-60 one-dose screen, 48 h (100 = growth as untreated, 0 = no growth, -100 = all killed). Particulars: 10 µM unless noted.
As to `N#CCCN1C(=O)CCC1C(=O)O` (centres undefined), the growth was 103%.

Consider `Cc1c(-c2ccc(C3CCCCC3)cc2)nc2ccc(F)cc2c1C(=O)O`, for which the growth was 62.7%.

Turning to `O=C(OCc1ccccc1)n1nnc2ccccc21`, the growth is 90.2%.

Turning to `CCOC(=O)Nc1nccs1`, the growth is 111%.

Turning to `CCC(/C=C\C(C)=O)CC`, the growth was 99%.

Regarding `OCC(O)COc1ccc(Cl)cc1Cl` (centres undefined), the growth is 85.8%.

Regarding `CSc1nsc(N)n1`, the growth is 87.4%.

In the case of `CC(=O)Nc1ncc(S(=O)(=O)c2ccc([N+](=O)[O-])cc2)s1`, the growth is 103%.

Take `Cc1ccc(N2C(=O)c3cccc4c(N)c(S(=O)(=O)O)cc(c34)C2=O)cc1`: the growth was 111%.

For the molecule `Oc1cccnc1CN1CCCC1`, the growth was 96.1%.

For the molecule `CC(C)c1ccc(C(=O)OCCCl)cc1`, the growth was 94%.

On to `CCOP(=O)(OCC)/C(=C\N1C(=O)CC(=O)NC1=S)C(=O)OC`, for which the growth is 90.2%.

With `Cc1cc2c(C(C)C)c(O)c(O)c(C=Nc3ccccc3[N+](=O)[O-])c2c(O)c1-c1c(C)cc2c(C(C)C)c(O)c(O)c(C=Nc3ccccc3[N+](=O)[O-])c2c1O`, the growth is 78%.

Consider `COc1ccc(/C=N/NC(=O)COCC(=O)N/N=C/c2ccc(OC)cc2)cc1`, for which the growth was 88.6%.

As for `CCOC(=O)CSCCC#N`, the growth was 97%.

As to `CCCCCCCCNC(=O)C(C)C`, the growth was 91.2%.

Consider `C1=NCCc2ccccc21`, for which the growth was 76.4%.

As to `O=[N+]([O-])c1ccc(-c2nc(N(CCO)CCO)c3ccccc3n2)o1`, the growth is -91.7% (active).

Consider `Cc1cc(CO)c(O)c(CO)c1`, for which the growth is 64.4%.

In the case of `CC(=O)Nc1ccc(/C=C2\SC(=S)N(/C=C(\C(C)=O)C(N)=O)C2=O)cc1`, the growth is 82.4%.

Regarding `C=CCC(OC(C)=O)c1ccc(C(C)C)cc1` (centres undefined), the growth is 102%.

With `CCOc1ccc2c(c1)c(C)cc(C)[n+]2CC`, the growth was 71.2%.

For the molecule `CCOC(=O)C(COS(C)(=O)=O)(COS(C)(=O)=O)C(=O)OCC`, the growth is 99.4%.

For the molecule `CC(=O)NC(O)C(Cl)Cl` (centres undefined), the growth was 103%.

Take `Cc1cc2c3ccc(C)[n+](C)c3ccc2n1C`: the growth was 67.6%.

Consider `O=C(CC(CC(=O)c1ccccc1)c1ccccn1)c1ccccc1`, for which the growth is 92.6%.

Consider `CCOC(=O)C1(N)CCCCC1`, for which the growth is 91.8%.

Consider `C=C(OC(C)=O)c1ccccc1`, for which the growth was 98%.

Consider `COc1cccc(C(=O)NNC(=O)c2cccc3ccccc23)c1`, for which the growth was 98.7%.

In the case of `O=Cc1ccc(F)cc1`, the growth was 90.3%.

Take `Clc1ccc(C(SCc2ccccc2)SCc2ccccc2)cc1`: the growth was 91.3%.

On to `C=COC(=O)CCOCC(CC)CCCC` (centres undefined), for which the growth was 97.2%.

Turning to `NC(=S)c1c(N)n(C2OC(CO)C(O)C2O)c2ncnc(N)c12` (centres undefined), the growth was -8.18% (active).

Consider `CCCCc1ccc2nc(NC(=O)OC)[nH]c2c1`, for which the growth is 65.1%.

Turning to `CC(=O)C1C(=O)C(=O)N(c2cccc([N+](=O)[O-])c2)C1=O` (centres undefined), the growth is 93.9%.

As to `Cc1cccnc1NC1OC(=O)c2ccccc21` (centres undefined), the growth is 96.5%.

In the case of `CSc1nc2[nH]ncc2c(=O)[nH]1`, the growth was 103%.

In a further test the test system is SNB-19 CNS. Described as above. The note with it: 10 µM unless noted.
As for `N#CCCN1C(=O)CCC1C(=O)O` (centres undefined), the growth was 101%.

Consider `Cc1c(-c2ccc(C3CCCCC3)cc2)nc2ccc(F)cc2c1C(=O)O`, for which the growth is 61.7%.

Regarding `O=C(OCc1ccccc1)n1nnc2ccccc21`, the growth is 112%.

With `CCOC(=O)Nc1nccs1`, the growth was 111%.

`CCC(/C=C\C(C)=O)CC`: the growth was 99.5%.

In the case of `OCC(O)COc1ccc(Cl)cc1Cl` (centres undefined), the growth was 93.3%.

Turning to `CSc1nsc(N)n1`, the growth was 96%.

For the molecule `CC(=O)Nc1ncc(S(=O)(=O)c2ccc([N+](=O)[O-])cc2)s1`, the growth was 114%.

With `Cc1ccc(N2C(=O)c3cccc4c(N)c(S(=O)(=O)O)cc(c34)C2=O)cc1`, the growth is 112%.

On to `Oc1cccnc1CN1CCCC1`, for which the growth is 104%.

As for `CC(C)c1ccc(C(=O)OCCCl)cc1`, the growth was 91.1%.

With `CCOP(=O)(OCC)/C(=C\N1C(=O)CC(=O)NC1=S)C(=O)OC`, the growth was 98.6%.

In the case of `Cc1cc2c(C(C)C)c(O)c(O)c(C=Nc3ccccc3[N+](=O)[O-])c2c(O)c1-c1c(C)cc2c(C(C)C)c(O)c(O)c(C=Nc3ccccc3[N+](=O)[O-])c2c1O`, the growth was 43.9%.

Take `COc1ccc(/C=N/NC(=O)COCC(=O)N/N=C/c2ccc(OC)cc2)cc1`: the growth was 110%.

Take `CCOC(=O)CSCCC#N`: the growth is 104%.

On to `CCCCCCCCNC(=O)C(C)C`, for which the growth was 101%.

Regarding `C1=NCCc2ccccc21`, the growth was 109%.

Turning to `O=[N+]([O-])c1ccc(-c2nc(N(CCO)CCO)c3ccccc3n2)o1`, the growth is -0.996% (active).

Regarding `Cc1cc(CO)c(O)c(CO)c1`, the growth was 114%.

As for `CC(=O)Nc1ccc(/C=C2\SC(=S)N(/C=C(\C(C)=O)C(N)=O)C2=O)cc1`, the growth was 100%.

Consider `C=CCC(OC(C)=O)c1ccc(C(C)C)cc1` (centres undefined), for which the growth was 101%.

Consider `CCOc1ccc2c(c1)c(C)cc(C)[n+]2CC`, for which the growth was 64.8%.

Turning to `CCOC(=O)C(COS(C)(=O)=O)(COS(C)(=O)=O)C(=O)OCC`, the growth was 106%.

As for `CC(=O)NC(O)C(Cl)Cl` (centres undefined), the growth is 106%.

With `Cc1cc2c3ccc(C)[n+](C)c3ccc2n1C`, the growth is 30.6%.

With `O=C(CC(CC(=O)c1ccccc1)c1ccccn1)c1ccccc1`, the growth was 93.3%.

`CCOC(=O)C1(N)CCCCC1`: the growth was 96.5%.

As for `C=C(OC(C)=O)c1ccccc1`, the growth was 106%.

On to `COc1cccc(C(=O)NNC(=O)c2cccc3ccccc23)c1`, for which the growth is 110%.

As for `O=Cc1ccc(F)cc1`, the growth is 103%.

In the case of `Clc1ccc(C(SCc2ccccc2)SCc2ccccc2)cc1`, the growth is 105%.

Take `C=COC(=O)CCOCC(CC)CCCC` (centres undefined): the growth was 104%.

As to `NC(=S)c1c(N)n(C2OC(CO)C(O)C2O)c2ncnc(N)c12` (centres undefined), the growth was 14.9%.

For the molecule `CCCCc1ccc2nc(NC(=O)OC)[nH]c2c1`, the growth was 14.7%.

Consider `CC(=O)C1C(=O)C(=O)N(c2cccc([N+](=O)[O-])c2)C1=O` (centres undefined), for which the growth was 104%.

Turning to `Cc1cccnc1NC1OC(=O)c2ccccc21` (centres undefined), the growth was 101%.

Regarding `CSc1nc2[nH]ncc2c(=O)[nH]1`, the growth was 103%.

Values taken from PubChem BioAssay (NCI).
